According to PubChem BioAssay AID2685 (National Center for Advancing Translational Sciences (NCATS), 2010):
Among all 320,000 compounds or so, about 2,100 (0.66%) were called active. Another 53% or so got no clear call; they are omitted. The call rests on the fitted dose curve; in most records, active means well fitted inhibition curve with a large enough effect in the signal ratio, with a control signal flat (not every such curve was filed as active); inconclusive means small, poorly fitted or top-dose-only effect, or effect the other way, or a change in a side signal; inactive means flat fitted curve, though single readings scatter; the % refers to the signal ratio. The entries come from a sample that favours actives as a whole.

Experiment: qHTS Assay for Lipid Storage Modulators in Drosophila S3 Cells;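 on cell number change: cells counted by Cell Tracker Red CMTPX staining in the red channel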; on lipid storage change, negative = inhibition: on the % scale 0 is the no-effect control and ±100 the full control effect
Settings: BODIPY lipid droplet fluorescence, 18-24 h, cells fed with added oleic acid; cell number change: measured here: cell count max response; series mostly up to 46.1 µM; lipid storage change, negative = inhibition: at the top concentration
In short: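 Drosophila S3 cells loaded with oleic acid (400 uM, as added) and compounds at several concentrations; lipid droplets imaged by 488-nm laser-scanning cytometry, 500–530 nm intensity and object ratio to cell channel. Percent activity normalized to 20 uM Triacsin C.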
Potency means the concentration at half of the fitted maximal effect.

SMILES	Potency	cell number change [%]	lipid storage change, negative = inhibition	outcome
CC(C)NCC(O)COCCOc1ccc(Br)cc1 (stereo not drawn)	–	23.8	0.83% (inactive)	–
CCOC(=O)C1CCN(Cc2nnc(-c3ccccc3C)o2)CC1	–	14.7	0.348% (inactive)	–
COc1ccccc1-c1nn(-c2ccccc2)cc1C(=O)N1CCN(C(=O)c2ccco2)CC1	–	3.39	–	inactive
Nc1[nH]nc2nc(N3CCOCC3)nc(-c3ccccc3)c12	–	-23.8	0.177% (inactive)	–
COc1ccc(/C=C/C(=O)c2ccc(Cl)cc2)c(OC)c1	–	-5.6	-3.9% (inactive)	–
Cc1cc(O)cc2c1C(c1ccc(F)cc1)CC1(CC(C)(C)NC(=S)N1)O2 (stereo not drawn)	–	11.1	15.9% (inactive)	–
CCC(C)NC(=O)CSc1c2c(nc3ccccc13)CCCC2 (stereo not drawn)	–	-7.84	-0.588% (inactive)	–
CCOc1ccc(NC(=O)CSc2nc3ccccc3nc2N2CCOCC2)cc1	20.6 µM (active)	-28	–	–
COC(=O)[C@@H](NC(=O)Nc1ccc(OC)cc1)C(C)C	–	-11.6	–	inactive
O=C(CCSc1ccccc1)Nc1ccccc1C(=O)N1CCCC1	–	-3.09	8.31% (inactive)	–
COc1ccc(Cl)cc1NC(=O)COC(=O)CCNC(C)=O	–	0.288	11.9% (inactive)	–
COC(=O)C1=C(C)NC(=O)/C1=C\c1ccc2c(c1)OCO2	–	-20.5	-12% (inactive)	–
COc1cccc(NC(C)(C)c2nnnn2-c2c(C)cccc2C)c1	–	12.6	-0.863% (inactive)	–
COC(=O)c1ccccc1NC(=O)CSc1nc(O)cc(=O)n1C1CCCC1	–	6.94	19.2% (inactive)	–
O=C(CN1C(=O)/C(=C/c2ccccc2F)SC1=S)NC1C=CS(=O)(=O)C1 (stereo not drawn)	16.4 µM (active)	-4.2	–	–
Cc1ccc2c(N)c(C(=O)N(c3ccccc3)c3ccccc3)sc2n1	–	1.13	0.972% (inactive)	–
COc1ccc(C2=CC(=O)C[C@H](c3ccc(F)cc3)C2)cc1F	–	–	–	inactive
COC(C(=O)Nc1ccnn1C1CCN(Cc2ccccn2)CC1)c1ccccc1 (stereo not drawn)	–	-9.38	–	inactive
CN(C)c1cc(Nc2ccc(O)cc2)c([N+](=O)[O-])c2nonc12	–	4.46	-2.02% (inactive)	–
O=C(CSc1nnc([C@@H]2CCCN2)o1)c1ccc(Cl)cc1	–	3.48	14.1% (inactive)	–
C=CCn1c(SCc2nc3sc(C(=O)O)c(C)c3c(=O)[nH]2)nnc1-c1ccccc1	–	-15.1	–	inactive
CC(=O)Oc1ccc(C(=O)Nc2ccc(S(=O)(=O)N3CCOCC3)cc2)cc1	–	-28	–	inactive
CC(C)N(Cc1nc(-c2ccccc2)no1)C(=O)C(C)(C)C	–	–	–	inactive
CCCCC(O)(CCCC)C(=O)NN(C(=O)OCC)c1ccccc1	–	11.1	–	inactive

SMILES	Potency	cell number change [%]	lipid storage change, negative = inhibition	outcome
CCn1c(COc2ccccc2C(N)=O)nc2ccccc21	–	-13.5	-2.01% (inactive)	–
O=S1(=O)c2ccccc2Nc2ccccc21	–	5.2	-5.34% (inactive)	–
CCCCCCNC(=O)c1cc(-c2ccco2)nc2ccccc12	–	-17.2	0.701% (inactive)	–
Cc1ccc(OCC(=O)n2cnnc2N)c(C)c1	–	-14.9	–	inactive
Cc1cc(C)cc(C(=O)Nc2ccc(NC(=O)c3cccs3)cc2)c1	–	17.7	-11% (inactive)	–
CCOc1ccc2nc(NCCNC(=O)CC)c(C#N)cc2c1	–	0.214	16.4% (inactive)	–
O=C(/C(=C/c1cccc(Cl)c1)c1nc2ccccc2[nH]1)c1ccccc1	9.2 µM (active)	-22.6	–	–
CC(C)(C)NC(=O)NC(=O)CN1CCCc2ccccc21	–	-16.4	-1.35% (inactive)	–
COc1cc(=O)[nH]c(SC(C)C(=O)Nc2nc3c(s2)CCCC3)n1 (stereo not drawn)	–	7.98	–	inactive
COc1ccc2oc(=N)c(C(=O)NCc3ccccc3)cc2c1	–	8.47	-29.1% (inactive)	–
CCOC(=O)c1sc2nc3n(c(=O)c2c1C)CCC3	–	7.44	–	inactive
Cc1cccc(-n2ncc3c(NCc4cccnc4)ncnc32)c1	–	-21	0.0879% (inactive)	–
COc1ccc(NC(=O)c2cccs2)cc1	–	-1.91	0.392% (inactive)	–
Cc1ccc(NC(=O)CSc2ccccc2NC(=O)c2ccccc2)cc1Cl	20.6 µM (active)	-20	–	–
Cc1ccc(S(=O)(=O)NN2C(=O)c3ccccc3NC2c2ccccc2)cc1 (stereo not drawn)	–	14.4	0.893% (inactive)	–
O=C(C1=C(O)C(=O)N(c2ncccn2)C1c1cccc(Cl)c1)c1ccco1 (stereo not drawn)	6.51 µM (active)	5.29	–	–
COc1cc(OC)c(NC(=O)CCNS(=O)(=O)c2cc(Br)cnc2N)cc1Cl	–	–	–	inactive
CCCCc1c(O)nc(SCC(=O)c2ccccc2)n(-c2ccccc2OC)c1=O	–	11.3	1.38% (inactive)	–
COc1ccc2nc(SCC(=O)NC3CCCCC3)[nH]c2c1	–	19.4	7.03% (inactive)	–
CCSc1nnc(NC(=O)Nc2cccc(C)c2)s1	–	17	-12.7% (inactive)	–
CC12CC(c3ccccc3O1)C(C(=O)NCc1ccccc1)C(=O)N2 (stereo not drawn)	29.1 µM (active)	13.7	–	–
CCOC(=O)CN1C(=O)C2(OCCCO2)c2ccccc21	23.1 µM (active)	–	–	–
COc1ccc(Nc2nc(Cl)nc(Nc3ccc(OC)cc3OC)n2)c(OC)c1	–	-11.9	-9.46% (inactive)	–
Cc1cc(C)nc(OC(C(=O)O)C(OCC(C)C)(c2ccccc2)c2ccccc2)n1 (stereo not drawn)	29.1 µM (active)	-23.5	–	–

SMILES	Potency	cell number change [%]	lipid storage change, negative = inhibition	outcome
COc1ccc(C(=O)NCCc2cnc[nH]2)cc1OC	–	-11.3	19.2% (inactive)	–
COc1cccc(CNC(=O)CCCCCn2c(=S)[nH]c3ccc(N4CCOCC4)cc3c2=O)c1	–	4.01	-0.41% (inactive)	–
O=C(OCCc1cc2ccccc2c(=O)o1)c1cccc(Br)c1	0.13 µM (active)	-23.3	–	–
CCOCCCn1c(SCc2nc3ccccc3s2)nc2ccccc2c1=O	3.66 µM (active)	-21.8	–	–
CCOc1cc(/C=N\NC(=O)OC)ccc1OC(=O)c1ccco1	–	10.8	5.55% (inactive)	–
CCC1CCCCN1CCCNC(=O)c1ccc2c(c1)NC(=O)CS2 (stereo not drawn)	–	20.8	–	inactive
CC(C)(C)NC(=O)C1CCC(CNS(=O)(=O)c2cccc3nsnc23)CC1 (stereo not drawn)	18.4 µM (active)	–	–	–
COc1ccccc1OCCNc1cc(N2CCCCC2)ccc1[N+](=O)[O-]	–	20.1	7.35% (inactive)	–
O=C(CN1C(=O)/C(=C/c2ccco2)SC1=S)Nc1ccc(C(=O)O)c(O)c1	20.6 µM (active)	25.4	–	–
Cc1cc(C)nc(NC(=O)/C=C/c2cccs2)c1	–	-8.29	20.5% (inactive)	–
O=C(CN1C(=O)CSC1=O)Nc1ccc(N2CCOCC2)cc1	20.6 µM (active)	–	–	–
NC(=O)C1CCN(CC(=O)Nc2ccccn2)CC1	–	–	–	inactive
Cc1cccc(C(=O)NCc2nnc(SCC(=O)Nc3nncs3)n2C)c1	–	-2.14	23.4% (inactive)	–
Cc1ccc(C2C(C(=O)c3ccco3)=C(O)C(=O)N2c2ncccn2)cc1 (stereo not drawn)	–	10.6	14.9% (inactive)	–
CCOc1ccc(N(CC(=O)NCCSCc2ccc(Cl)cc2)S(C)(=O)=O)cc1	9.2 µM (active)	-19.8	–	–
CN(C)C(=O)N1CCCC(C(=O)NCc2ccccc2)C1 (stereo not drawn)	–	-23.4	-5.36% (inactive)	–
C[C@@H]1C=CC(=O)O[C@@H]1c1ccc(C(F)(F)F)cc1	–	9.88	16.1% (inactive)	–
CCOC(=O)c1sc(NC(=O)c2ccccc2OCC)nc1C	–	6.73	5.11% (inactive)	–
Cn1c2ccc(Br)cc2c2nnc(SCC(=O)O)nc21	–	–	–	inactive
COc1ccc(NC(=O)CSCC(=O)N=c2sccn2C)cc1	–	23.3	–	inactive
CCC(C(=O)NCc1ccco1)N(C(=O)CNS(=O)(=O)c1ccc(C)cc1)c1ccccc1F (stereo not drawn)	1.16 µM (active)	11.8	–	–
Cc1nnc(-c2ccc(Oc3ccc(Br)cc3)c([N+](=O)[O-])c2)o1	–	2.33	5.02% (inactive)	–
NC(=O)COc1c(-c2ccccc2)oc2ccccc2c1=O	–	0.203	28.7% (inactive)	–
CCCOc1ccc(N2C(=O)CC(N3CCN(c4ccc([N+](=O)[O-])cc4)CC3)C2=O)cc1 (stereo not drawn)	2.31 µM (active)	5.5	–	–

SMILES	Potency	cell number change [%]	lipid storage change, negative = inhibition	outcome
Cc1cccc(NC(=S)NCC(c2cccnc2)N2CCOCC2)c1 (stereo not drawn)	–	16.1	16.3% (inactive)	–
Cc1csc(NC(=O)CSc2[nH]c(=O)ncc2C)n1	–	–	–	inactive
CCCCC(=O)Nc1ccc(NC(=O)c2cnccn2)cn1	–	3.06	-6.31% (inactive)	–
O=C(CN1CCCC1)N1c2ccccc2C=Cc2ccccc21	–	-13.2	8.55% (inactive)	–
Cc1c(C)c2ccc(OC(C)C(=O)N3CC[C@@]4(O)CCCC[C@H]4C3)c(C)c2oc1=O (stereo partly drawn)	5.8 µM (active)	-28.5	–	–
COc1ccc(CN2CC(C(=O)NCCc3ccc(C)cc3)CC2=O)cc1 (stereo not drawn)	–	1.29	6.44% (inactive)	–
CC(=C\c1ccccc1)/C=C1/SC(=S)N(CCC(=O)O)C1=O	–	5.93	-4.15% (inactive)	–
COc1ccc(C(=O)N2CCCC(CCC(=O)N3CCN(c4ccccn4)CC3)C2)cc1 (stereo not drawn)	8.2 µM (active)	-15.8	–	–
O=S(=O)(c1ccccc1)N1CCN(C2CCN(Cc3ccccc3)CC2)CC1	–	9.59	2.03% (inactive)	–
COc1ccc(C(=O)CCN2CCCC(C)C2)cc1 (stereo not drawn)	11.6 µM (active)	-14.2	–	–
Cn1nccc1C(=O)N/N=C/c1c(O)ccc2ccccc12	14.6 µM (active)	-2.67	–	–
CCc1ccc(CNC(=O)C2CCN(S(=O)(=O)N3CC(C)CC(C)C3)CC2)cc1 (stereo not drawn)	–	14.3	-15.9% (inactive)	–
COc1ccc(CC(=O)Nc2cccc3c2CCCC3)cc1	–	-12.6	-15.9% (inactive)	–
Cc1nc2ccccn2c1C(=O)N/N=C/c1ccccc1	–	9.24	-11.4% (inactive)	–
CCN(Cc1ccccc1)C(=O)CS(=O)(=O)c1ccccc1	–	0.704	-5.16% (inactive)	–
Cn1ccnc1SCC(=O)c1ccc(Cl)cc1	–	1.94	0.461% (inactive)	–
CC(=O)c1cccc(NC(=O)C2=CC(c3cccs3)=NS(=O)(=O)N2C)c1	–	–	–	inactive
O=C(CN1CCN(CC(=O)Nc2ccccc2C(F)(F)F)CC1)Nc1ccccc1F	–	–	0.494% (inactive)	–
CC(=O)Nc1ncc(Cc2cccc(Cl)c2Cl)s1	–	–	–	inactive
CCC(N1CCOC1=O)S(=O)(=O)c1ccc(C)cc1 (stereo not drawn)	25.9 µM (active)	-15.9	–	–
NC(=NCCc1ccccc1)NS(=O)(=O)c1cccs1	–	-0.301	–	inactive
CC(C)=CC(O)C/C(C)=C/COc1ccc2ccc(=O)oc2c1 (stereo not drawn)	–	-2.96	5.31% (inactive)	–
Cn1c(=O)c2cc3c(nc2n(C)c1=O)CC(c1ccccc1)CC3=O (stereo not drawn)	–	11.1	–	inactive
